Assay results reported in the supplement of paper PMC9446081.
Hit rate of the full screen: of about 39,000 compounds, about 220 (0.56%) showed activity. Shown is part of a subset that was picked to be rich in actives.

The compounds below were run on Escherichia coli K-12 BW25113 (assay: relative growth (OD600 normalised to plate interquartile mean) (fraction); higher = less growth inhibition, active = 0.2 or less). Conditions: 50 µM; LB; incubation time: overnight (16-24 h).
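Also: Wild-type cells incubated without shaking, value is the mean of two biological replicates.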

SMILES | relative growth
C[C@@H]1CN([C@H](C)CO)C(=O)Cc2cc(NC(=O)CCCCCC(=O)Nc3ccccc3N)ccc2O[C@H]1CN(C)C(=O)Nc1cccc2ccccc12 | 0.963 (inactive)
CNC1C(OC2C(OC3C(O)C(O)C(NC(=N)N)C(O)C3NC(=N)N)OC(C)C2(O)C=O)OC(CO)C(O)C1O.O=S(=O)(O)O (centres undefined) [STREPTOMYCIN SULFATE [5mM; 10% aq DMSO + 5mM ethanolamine]] | 1.11 (inactive)
COc1ccc(S(=O)(=O)N(C)C[C@H]2Oc3c(NS(=O)(=O)c4c(C)noc4C)cccc3C(=O)N([C@H](C)CO)C[C@H]2C)cc1 | 0.997 (inactive)
CCNC(=O)c1csc(N)n1 | 0.971 (inactive)
NC[C@H]1O[C@H](O[C@H]2[C@H](O)[C@@H](O[C@H]3O[C@H](CO)[C@@H](O)[C@H](N)[C@H]3O)[C@H](N)C[C@@H]2N)[C@H](N)C[C@@H]1O | 0.0393 (active)
CC(NCCCc1cccc(C(F)(F)F)c1)c1cccc2ccccc12.Cl (centres undefined) | 0.0467 (active)
COc1ccc(S(=O)(=O)Nc2cccc3c2O[C@H](CN(C)S(=O)(=O)c2cn(C)cn2)[C@@H](C)CN([C@H](C)CO)C3=O)cc1 | 1.01 (inactive)
C[C@@H]1CN([C@@H](C)CO)C(=O)Cc2cc(NC(=O)Nc3ccc(C(F)(F)F)cc3)ccc2O[C@@H]1CN(C)Cc1ccc(C(=O)Nc2ccccc2N)cc1 | 1 (inactive)
CCCCCCCCCCCCCCCCOP(=O)([O-])OCC[N+](C)(C)C | 1 (inactive)
COc1c(N2CCNC(C)C2)c(F)cc2c(=O)c(C(=O)O)cn(C3CC3)c12 (centres undefined) | 0.0431 (active)
C[C@@H]1CN([C@@H](C)CO)C(=O)Cc2cc(NC(=O)C3CCCCC3)ccc2O[C@H]1CN(C)C(=O)Nc1cccc2ccccc12 | 1.01 (inactive)
CC1CN(c2c(F)c(N)c3c(=O)c(C(=O)O)cn(C4CC4)c3c2F)CC(C)N1 (centres undefined) | 0.0495 (active)
C[C@H]1CCCCO[C@H](CN(C)S(C)(=O)=O)[C@@H](C)CN([C@@H](C)CO)C(=O)c2cc(NC(=O)c3ccncc3)ccc2O1 | 1.01 (inactive)
COc1ccc(NC(=O)Nc2ccc3c(c2)C(=O)N([C@@H](C)CO)C[C@H](C)[C@H](CN(C)C(=O)Nc2ccc(OC)cc2)OCCCC[C@H](C)O3)cc1 | 0.996 (inactive)
Cc1noc(C)c1NC(=O)N(C)C[C@@H]1Oc2c(NC(=O)Nc3ccc(C(F)(F)F)cc3)cccc2C(=O)N([C@@H](C)CO)C[C@@H]1C | 0.943 (inactive)
O=C(NCc1ccccc1)[C@@H]1c2ccccc2C(=O)N(Cc2ccccc2C(F)(F)F)[C@H]1c1ccc(CO)cc1 | 1 (inactive)
C[C@H](CO)N1C[C@H](C)[C@@H](CN(C)S(=O)(=O)c2ccccc2)OCCCC[C@H](C)Oc2ccc(NS(=O)(=O)c3cn(C)cn3)cc2C1=O | 0.993 (inactive)
O=C(NCC(F)(F)F)[C@@H]1[C@@H](CO)[C@@H]2Cn3c(cccc3=O)[C@@H]2N1C(=O)C1CCC1 | 1 (inactive)
Cc1noc(C)c1S(=O)(=O)Nc1ccc2c(c1)C(=O)N([C@@H](C)CO)C[C@H](C)[C@H](CN(C)CC1CC1)O2 | 0.999 (inactive)
C[C@H](CO)N1C[C@H](C)[C@@H](CN(C)CC2CC2)Oc2c(NS(=O)(=O)c3cn(C)cn3)cccc2C1=O | 0.999 (inactive)

SMILES | relative growth
Cc1ccc(-c2ccc3c(c2)O[C@@H](CN(C)Cc2cncnc2)[C@H](C)CN([C@H](C)CO)S3(=O)=O)cc1 | 1.01 (inactive)
NCCONC(=O)[C@@H]1CC[C@@H]2CN1C(=O)N2OS(=O)(=O)O | 0.0923 (active)
CCCN(C)C[C@@H]1OCCCC[C@@H](C)Oc2ccc(NC(=O)Nc3ccc4c(c3)OCO4)cc2C(=O)N([C@H](C)CO)C[C@H]1C | 1.03 (inactive)
Cc1ccc(S(=O)(=O)Nc2ccc3c(c2)C(=O)N([C@@H](C)CO)C[C@@H](C)[C@H](CN(C)C(=O)Cc2ccccc2)OCCCC[C@@H](C)O3)cc1 | 1.01 (inactive)
Cc1nc(CN)c(C)o1 | 0.995 (inactive)
NC(=O)N/N=C/c1ccc([N+](=O)[O-])o1 | 0.0425 (active)
CO[C@H]1/C=C\O[C@@]2(C)Oc3c(C)c(O)c4c(c3C2=O)[C@]2(C=C(NC(=O)/C(C)=C\C=C/[C@@H](C)[C@@H](O)[C@@H](C)[C@@H](O)[C@@H](C)[C@@H](OC(C)=O)[C@@H]1C)C4=O)OCC(=O)O2 | 0.905 (inactive)
O=C(C[C@@H]1CC[C@H](NC(=O)c2cnccn2)[C@@H](CO)O1)NCc1ccccc1F | 0.993 (inactive)
CN(C)CCC=C1c2ccccc2COc2ccccc21.Cl | 1.03 (inactive)
Cc1noc(C)c1NC(=O)Nc1ccc2c(c1)C(=O)N([C@@H](C)CO)C[C@@H](C)[C@H](CN(C)C(=O)Nc1ccc(C(F)(F)F)cc1)OCCCC[C@H](C)O2 | 1.02 (inactive)
CCOC(=O)Cn1cc(F)c(=O)[nH]c1=O | 1.06 (inactive)
CN1C(=O)c2cc(NC(=O)c3cccs3)ccc2OC[C@H]2O[C@H](CC(=O)NCC(F)(F)F)CC[C@H]21 | 1 (inactive)
C[C@H](CO)N1C[C@H](C)[C@H](CN(C)S(=O)(=O)c2cccs2)Oc2ncc(-c3cccc(F)c3)cc2C1=O | 0.97 (inactive)
CN(C)C1C(O)=C(C(N)=O)C(=O)C2(O)C(O)=C3C(=O)c4c(O)ccc(Cl)c4C(C)(O)C3CC12.Cl (centres undefined) | 0.0595 (active)
C[C@H]1CN([C@@H](C)CO)C(=O)c2cc(NS(=O)(=O)c3cccs3)ccc2O[C@@H]1CN(C)Cc1ccc(Cl)c(Cl)c1 | 0.995 (inactive)
CC1=C(C(=O)O)N2C(=O)[C@@H](NC(=O)[C@@H](N)c3ccc(O)cc3)[C@H]2SC1 | 0.999 (inactive)
CCCCCCCCCCCCCCCC[N+](C)(C)Cc1ccccc1.[Cl-] | 0.0933 (active)
CN1CCN(C(=O)C[C@H]2CC[C@@H]3[C@H](COC[C@H](O)CN3CC3CCCC3)O2)CC1 | 1 (inactive)
Cc1nnc(NCc2ccccc2)n(N)c1=O | 0.975 (inactive)
CCC(=O)OC1C(OC2C(C)C(OC3CC(C)(OC)C(O)C(C)O3)C(C)C(=O)OC(CC)C(C)(O)C(O)C(C)C(=O)C(C)CC2(C)O)OC(C)CC1N(C)C.CCCCCCCCCCCCOS(=O)(=O)O (centres undefined) | 0.953 (inactive)

SMILES | relative growth
CC1COc2c(C3(N)CC3)c(F)cc3c(=O)c(C(=O)O)cn1c23.CS(=O)(=O)O (centres undefined) | 0.0476 (active)
Cc1oc(=O)oc1CN1CCN(c2cc3c(cc2F)c(=O)c(C(=O)O)c2n3C(C)S2)CC1 (centres undefined) | 0.0438 (active)
CCN1CCN(CC(=O)Nc2ccc(-c3cccc4c(=O)cc(N5CCOCC5)oc34)c3sc4ccccc4c23)CC1 | 0.981 (inactive)
C[C@@H]1CCCCO[C@H](CN(C)Cc2ccc(C(F)(F)F)cc2)[C@H](C)CN([C@@H](C)CO)C(=O)c2cc(NS(=O)(=O)c3ccc(Cl)cc3)ccc2O1 | 1.03 (inactive)
COc1ccccc1S(=O)(=O)N(C)C[C@H]1OCc2cn(nn2)CCCC(=O)N([C@@H](C)CO)C[C@H]1C | 1.05 (inactive)
C[C@@H]1CN([C@@H](C)CO)C(=O)c2cc(-c3ccc(C(=O)N(C)C)cc3)cnc2O[C@H]1CN(C)C(=O)c1cccnc1 | 1.03 (inactive)
C[C@H]1CCCCO[C@@H](CN(C)C(=O)NC2CCCCC2)[C@@H](C)CN([C@@H](C)CO)C(=O)c2cc(NC(=O)c3ccccc3)ccc2O1 | 1.03 (inactive)
COc1cc2c(cc1OC)C(=O)C(CC1CCN(Cc3ccccc3)CC1)C2.Cl (centres undefined) | 0.0489 (active)
COc1ccc(S(=O)(=O)Nc2ccc3c(c2)C(=O)N([C@@H](C)CO)C[C@@H](C)[C@H](CN(C)S(=O)(=O)c2cn(C)cn2)OCCCC[C@H](C)O3)cc1 | 0.989 (inactive)
CCCNC(=O)N1CC[C@]2(CC1)CN([C@@H](CO)c1[nH]c3cc(ccc3c12)OC)C(=O)CN1CCOCC1 | 0.998 (inactive)
C[C@@H]1CN([C@H](C)CO)C(=O)c2cc(NS(=O)(=O)c3ccccc3)ccc2O[C@@H]1CN(C)CC1CC1 | 1 (inactive)
CCCCCCCCCCCCC[N+](C)(C)Cc1ccccc1 | 0.0319 (active)
Cc1ccc(S(=O)(=O)N2C[C@@H](O)COC[C@H]3O[C@H](CC(=O)N[C@H]4CCN(Cc5ccccc5)C4)CC[C@@H]32)cc1 | 1.01 (inactive)
CCc1c(C)[nH]c(=S)c(C#N)c1C | 1.01 (inactive)
COC(=O)C1=C[C@@H](O)[C@@H](O)[C@H](O[C@@H]2O[C@H](COC(=O)/C=C/c3ccccc3)[C@@H](O)[C@H](O)[C@H]2O)C1 | 0.984 (inactive)
CNC(=O)CN1CCOC[C@@]2(C1)CN(C(=O)c1ccn[nH]1)CCO2 | 0.952 (inactive)
Cc1c(-c2ccccc2)n(C[C@@H](O)CN)c2ccccc12 | 0.892 (inactive)
COC1=C(OC)C(=O)C(CCCCCCCCCCO)=C(C)C1=O | 1.05 (inactive)
CN[C@@H]1[C@H](O)[C@H](NC)[C@H]2O[C@@]3(O)C(=O)C[C@@H](C)O[C@H]3O[C@@H]2[C@H]1O | 0.0458 (active)
